Measurements: the supplement of paper PMC10646978
± gives the standard deviation.

Key:
Conditions in all cases: modulator concentration 10 µM
[1] = tested on: RAW-Dual (murine macrophage reporter line); experiment: NF-kB reporter (SEAP) activity fold change vs agonist alone; higher = enhanced NF-kB activity
In short: (§1)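 RAW-Dual murine macrophage reporter cells were seeded at 50 000 per well in 384-well plates and pre-incubated 1 hour at 37 °C with compound pin-transferred to 10 μM final. After 1 hour, a PRR agonist was added and cells incubated overnight. Supernatant NF-κB (SEAP, QUANTI-Blue, 620 nm absorbance) and IRF (Lucia luciferase, QUANTI-Luc, luminescence) signals were divided by the mean agonist-only control on the same plate to give fold change. Two replicate plates were averaged, with errors by propagation.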

[2] = tested on: RAW-Dual (murine macrophage reporter line); experiment: IRF reporter (Lucia luciferase) activity fold change vs agonist alone; higher = enhanced IRF activity
In short: as §1

[3] = tested on: RAW-Dual (murine macrophage reporter line); experiment: viability score (confluency relative to resting cells, overnight) (fraction); higher = more viable, active = viable (0.7 or more)
In short: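 RAW-Dual macrophages in 384-well plates were treated overnight with compound at 10 μM final. IncuCyte imaging recorded confluency, and IncuCyte software built two confluency masks across every imaged well. The viability score expresses confluency relative to resting cells and was judged against a cutoff, which a compound met only if both masks exceeded 70% of resting cells.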

[4] = agonist: CpG ODN 1826 0.5 ug/mL

SMILES | NF-kB reporter [1, 4] | NF-kB reporter ([1]; agonist: LPS 0.1 ug/mL) | NF-kB reporter ([1]; agonist: MPLA […]) | IRF reporter ([2]; agonist: 3'3'-cGAMP 10 ug/mL) | IRF reporter ([2]; agonist: LPS 0.1 ug/mL) | IRF reporter ([2]; agonist: MPLA […]) | viability score [3]
COc1ccccc1CC(=O)N1CCN(Cc2cnnn2-c2ccccc2F)CC1 | 0.894 ± 0.048 | 0.985 ± 0.084 | 1.15 ± 0.065 | 1.16 ± 0.093 | 1.14 ± 0.19 | 1.11 ± 0.46 | 1.01 (active)
CC(=O)CC(c1ccccc1)c1c(OC(C)=O)c2ccccc2oc1=O (centres undefined) | 0.865 ± 0.059 | 0.925 ± 0.11 | 0.779 ± 0.1 | 0.908 ± 0.03 | 1.3 ± 0.1 | 1.14 ± 0.19 | 1 (active)
CC12CC1(C)C(=O)N(c1cc(Cl)cc(Cl)c1)C2=O (centres undefined) | 1.06 ± 0.092 | 1.1 ± 0.097 | 0.96 ± 0.045 | 0.942 ± 0.085 | 1.11 ± 0.081 | 1.18 ± 0.17 | 1 (active)
Cc1cccc2sc(NC(=O)c3cccn(Cc4ccc(Br)cc4)c3=O)nc12 | 1.06 ± 0.12 | 1.13 ± 0.096 | 1.02 ± 0.15 | 1.04 ± 0.052 | 1.32 ± 0.084 | 1.12 ± 0.085 | 1 (active)
CC1=C(O)C(=O)C=C2C1=CC=C1C2(C)CCC2(C)C3CC(C)(C(=O)O)CCC3(C)CCC12C (centres undefined) | 0.062 ± 0.0049 | 0.048 ± 0.0035 | 0.0885 ± 0.0089 | 0.0157 ± 0.0014 | 0.116 ± 0.081 | 0.071 ± 0.039 | 0.381 (inactive)
CN1C(=O)C(=Cc2nc3ccccc3c(=O)n2-c2ccccc2)c2ccccc21 | 1.01 ± 0.088 | 0.867 ± 0.097 | 1.65 ± 0.63 | 1.08 ± 0.052 | 1.32 ± 0.23 | 1.29 ± 0.24 | 1.05 (active)
CCOc1cc(C=C2N=C(c3cccc(C)c3)OC2=O)ccc1OC(=O)Cc1ccccc1 | 0.858 ± 0.069 | 0.959 ± 0.081 | 0.914 ± 0.057 | 0.8 ± 0.024 | 1.19 ± 0.1 | 0.964 ± 0.12 | 1.01 (active)
O=C1NC(=O)C(C(CC(=O)c2ccccc2)c2ccccc2)C(=O)N1 (centres undefined) | 1.04 ± 0.093 | 0.984 ± 0.076 | 0.93 ± 0.035 | 0.942 ± 0.12 | 1.02 ± 0.045 | 0.931 ± 0.14 | 1 (active)
COC(=O)c1ccc(N2C(=O)NC(=O)C(=Cc3ccc(OCc4ccccc4F)cc3)C2=O)cc1 | 1.06 ± 0.11 | 1.04 ± 0.057 | 0.88 ± 0.056 | 0.942 ± 0.043 | 1.25 ± 0.24 | 1.08 ± 0.25 | 1 (active)
CC[C@@]1(O)C(=O)OCc2c1cc1n(c2=O)Cc2cc3ccccc3nc2-1 [Prestw-200] | 1.33 ± 0.23 | 1.75 ± 0.17 | 2.95 ± 0.72 | 3.06 ± 0.081 | 2.05 ± 0.42 | 2.66 ± 0.37 | 0.768 (active)
Cc1cc(C(=O)N2C3CCC2c2cncnc2C3)c(C)o1 (centres undefined) | 1.03 ± 0.087 | 1.06 ± 0.092 | 1 ± 0.036 | 0.974 ± 0.066 | 0.94 ± 0.06 | 0.832 ± 0.13 | 0.999 (active)
N=C(N)NOCCC(N)C(=O)O (centres undefined) | 1.02 ± 0.076 | 1 ± 0.058 | 1.02 ± 0.03 | 0.979 ± 0.057 | 0.938 ± 0.12 | 0.931 ± 0.13 | 0.998 (active)
OCC(O)Cc1ccc2c(c1)OCO2 (centres undefined) | 1.02 ± 0.096 | 0.831 ± 0.062 | 0.906 ± 0.093 | 0.988 ± 0.031 | 1.37 ± 0.19 | 1.53 ± 0.25 | 0.994 (active)
CC(C(O)c1ccccc1)N(C)C (centres undefined) | 0.96 ± 0.084 | 0.883 ± 0.065 | 0.955 ± 0.091 | 0.995 ± 0.031 | 1.26 ± 0.12 | 1.3 ± 0.19 | 1 (active)
CCC1(C)CC(CCNCc2ccccc2)(c2ccc(C)cc2)CCO1 (centres undefined) | 0.701 ± 0.29 | 1.15 ± 0.099 | 1.19 ± 0.18 | 0.57 ± 0.018 | 1.38 ± 0.14 | 1.76 ± 0.31 | 0.547 (inactive)
Cc1ccc(-c2nn(-c3ccccc3)cc2C=C2C(=O)NC(=S)NC2=O)o1 | 1.03 ± 0.3 | 1.01 ± 0.11 | 0.898 ± 0.071 | 0.968 ± 0.057 | 1.27 ± 0.2 | 1.25 ± 0.13 | 1 (active)
CCn1cc(C(=O)O)c(=O)c2c(N)c(F)c(N3CCNCC3)c(F)c21 | 0.952 ± 0.067 | 1.09 ± 0.068 | 0.859 ± 0.073 | 0.972 ± 0.033 | 1.47 ± 0.14 | 1.2 ± 0.2 | 0.998 (active)
NNC(=O)c1ccccc1 | 1.06 ± 0.088 | 1.05 ± 0.082 | 1.02 ± 0.022 | 0.929 ± 0.086 | 0.914 ± 0.15 | 0.931 ± 0.12 | 1 (active)
COCCN1C(=O)CN(C2CCN(CC(=O)N3CC(C)OC(C)C3)CC2)C1=O (centres undefined) | 0.903 ± 0.056 | 0.889 ± 0.11 | 0.997 ± 0.073 | 0.95 ± 0.13 | 0.979 ± 0.13 | 1.03 ± 0.29 | 0.977 (active)
COc1cc(C2c3cc4c(cc3C(O)C3COC(=O)C23)OCO4)cc(OC)c1OC (centres undefined) | 1.37 ± 0.41 | 0.807 ± 0.077 | 1.08 ± 0.1 | 0.688 ± 0.021 | 1.19 ± 0.17 | 1.51 ± 0.22 | 0.967 (active)
COC(=O)COc1ccc(C=C2C(=O)NC(=S)N(c3cccc(Cl)c3Cl)C2=O)cc1OC | 0.959 ± 0.09 | 1.04 ± 0.086 | 0.932 ± 0.063 | 0.909 ± 0.048 | 1.35 ± 0.12 | 1.14 ± 0.12 | 1.01 (active)
CC[C@@H](C(N)=O)N1CCCC1=O | 1.04 ± 0.1 | 1.05 ± 0.059 | 0.993 ± 0.056 | 1.06 ± 0.17 | 0.88 ± 0.075 | 0.863 ± 0.15 | 1 (active)
C=C(C)C1Cc2c(ccc3c2OC2COc4cc(OC)c(OC)cc4C2C3=O)O1 (centres undefined) | 1.6 ± 0.13 | 1.02 ± 0.1 | 1.75 ± 0.18 | 0.515 ± 0.028 | 1.64 ± 0.27 | 2.07 ± 0.4 | 0.924 (active)
Nc1nc(N)nc(NC2CC2)n1 | 1.47 ± 0.063 | 1.15 ± 0.1 | 1.67 ± 0.39 | 0.614 ± 0.064 | 0.992 ± 0.24 | 0.892 ± 0.33 | 0.987 (active)
COc1ccc(CCNCc2cccc3ccccc23)cc1OC | 0.222 ± 0.016 | 0.82 ± 0.059 | 0.867 ± 0.058 | 0.872 ± 0.047 | 1.32 ± 0.093 | 1.44 ± 0.14 | 0.947 (active)
CCC1(c2c[nH]cn2)Cc2ccccc2C1.Cl | 0.752 ± 0.1 | 1.11 ± 0.082 | 0.863 ± 0.05 | 1 ± 0.05 | 1.25 ± 0.11 | 1.07 ± 0.081 | 0.976 (active)
COc1ccc(C(CN(C)C)C2(O)CCCCC2)cc1.Cl (centres undefined) | 1.07 ± 0.08 | 1.06 ± 0.1 | 0.971 ± 0.056 | 1.07 ± 0.22 | 0.867 ± 0.052 | 0.928 ± 0.081 | 1 (active)
